# Giardia FBPA inh: blocks Giardia fructose-bisphosphate aldolase activity; purified Giardia FBPA; 290,000 tested, 0.71% active; Potency, µM (highest dose often 59.6 µM), for inactives: at the top dose activity, negative = inhibition, actives largely listed as inhibitors; AID 2451; A8B2U2; note: potency is the fitted concentration of half-maximal effect; % is set by controls: 0 for no effect and ±100 for the full control effect; nearly all actives have a fitted effect of over 55% in size
# Target sequence (A8B2U2 whole entry, looked up): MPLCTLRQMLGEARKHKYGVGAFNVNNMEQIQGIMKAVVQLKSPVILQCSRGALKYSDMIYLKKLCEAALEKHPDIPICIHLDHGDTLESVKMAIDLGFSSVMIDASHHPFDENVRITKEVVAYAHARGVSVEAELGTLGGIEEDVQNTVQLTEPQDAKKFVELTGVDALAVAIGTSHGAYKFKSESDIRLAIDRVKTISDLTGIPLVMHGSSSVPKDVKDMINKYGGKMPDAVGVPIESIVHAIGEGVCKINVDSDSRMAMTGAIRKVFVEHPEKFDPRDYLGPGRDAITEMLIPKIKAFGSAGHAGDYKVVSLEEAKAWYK
#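 Giardia FBPA (40 nM reagent) was preincubated 10 min at RT with compound (up to 57.5 uM final), then substrate plus GAPDH/TPI/NAD/arsenate coupling system with diaphorase/resazurin was added; resorufin fluorescence (525/598 nm) was read after 20 min.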
# Shiga toxin inh: inhibitors of Shiga toxin in Vero cells; 290,000 tested, 9.2% active; Vero cells, Shiga toxin protein synthesis inhibition reporter; AID 2315; inhibition, % at 38.7 µM; in the data active = inhibition mostly above about 28%, no sharp cut-off; inactive = mostly below about 43%; note: 0% is about no effect
# Cycloheximide cs: counter-screen hit for Shiga toxin inhibitors, cycloheximide. cell reporter, cycloheximide protein synthesis inhibition counterscreen. max response, %. 300,000 tested, 12% active; in the data active = max response mostly above about 13%, no sharp cut-off; inactive = mostly below about 14%; note: read at 38.3 µM for the half of the compounds with a filed dose; 0% is about no effect
# Pf growth 48h: inhibits P. falciparum growth in the first generation, 48 h. P. falciparum luciferase growth in erythrocytes, 48 h. Potency, µM (highest dose often 28.7 µM), inactives show at the top dose activity change, negative = inhibition, usual class: inhibitors. 310,000 tested, 5.9% active; note: potency is the fitted concentration of half-maximal effect; % is set by controls: 0 for no effect and ±100 for the full control effect
#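 Cell-based growth assay: transgenic P. falciparum expressing firefly luciferase, cultured in red cells within RPMI 1640 containing 0.5% w/v Albumax, 24 mM bicarbonate and gentamycin. A drop in luciferase activity indicates inhibition.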
# Pf growth 96h: P. falciparum growth inhibition at 96 hour, primary screen for plastid delayed-death inhibitors; P. falciparum luciferase reporter growth, 96 h; Potency, µM (titrated, usually from 28.7 µM), without a hit: at the top dose activity change, negative = inhibition, actives largely listed as inhibitors; 320,000 tested, 6.9% active; AID 504834; note: potency is the fitted concentration of half-maximal effect; % is set by controls: 0 for no effect and ±100 for the full control effect
#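 96 h incubation, 37 C, 5% CO2, of luciferase-reporter P. falciparum-infected RBCs (2% hematocrit, 0.05% parasitemia final) with test compounds; endpoint luminescence.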
# NS1 inh: blocks influenza NS1 protein function; Potency, µM (doses to about 46.1 µM), without a hit: at the highest dose activity, positive = more growth; 270,000 tested, 0.4% active; calls by dose curve; note: potency is the fitted concentration of half-maximal effect; actives are rising curves; nearly all actives have a fitted effect of over 50% in size
#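 A cell-based growth assay was used: compounds that relieve NS1-induced slow growth of budding yeast raise OD600. Assay medium was yeast nitrogen base with ammonium sulphate and -URA supplement, pH 6.0, with 2% galactose.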
# * marks the source's active call; other numbers are inactive results; ? = inconclusive; · = no result shown; [ ] = dose if it differs, or a comment. An excerpt weighted towards active compounds, which were near 21% of everything screened. Unless noted, calls come from the whole dose curve; as a rule, active = well fitted curve in the direction sought with a large enough effect; inconclusive = small, poorly fitted or top-dose-only effect, or another doubt; inactive = no such curve, though single readings can be large; an effect the other way counts as inactive or inconclusive.
SMILES,Giardia FBPA inh,Shiga toxin inh,Cycloheximide cs,Pf growth 48h,Pf growth 96h,NS1 inh
Cc1ccccc1-c1cc2c(nn1)-c1ccccc1C2=O,?,83.2*,17.6,4.15µM*,·,-120.1%
O=C1NC2=C(C(=O)CCC2)C(c2ccc(OC(F)F)cc2)N1 (stereo not given),0.3%,-8.1,-3.2,1.9%,2.6%,-9.1%
O=C(NCCNc1ccc(Cl)cc1[N+](=O)[O-])c1ccccc1F,-4.1%,19.2,12.3*,9.8%,?,-8.6%
O=C(NCc1ccccn1)C1CCCN(S(=O)(=O)c2ccccc2)C1 (stereo not given),0.6%,-8.0,-2.8,4.6%,·,-0.3%
Cc1cc(Cl)c2oc(C(=O)N3CCN(C4CCS(=O)(=O)C4)CC3)c(C)c2c1 (stereo not given),3.1%,-10.0,-1.0,12.6%,65.8%,-6.2%
CN(Cc1nc(-c2ccccn2)no1)S(=O)(=O)c1ccc(Cl)cc1,0.6%,9.3,-0.1,32.0%,·,-29.0%
O=C(O)CSc1c2c(nc3cc(C(=O)Nc4ccc(F)c(Cl)c4)ccc13)CCCC2,·,1.1,16.7,5.6%,1.04µM*,0.3%
CCOc1ccc(S(=O)(=O)NC(Cc2cnc[nH]2)C(=O)O)cc1 (stereo not given),-18.2%,-6.3,2.0,17.8%,22.2%,·
O=C(Nc1cccc(-c2nc3cccnc3s2)c1)c1ccc(Cl)nc1,4.9%,21.5,6.7,?,?,1.6%
O=C(Nc1ccc(F)c(Cl)c1)c1ccc2c(=O)n3c(nc2c1)CCCCC3,1.2%,54.3*,51.6*,204.6%,49.7%,-33.3%
O=C(CSCc1ccc(F)cc1)Nc1ccc(F)cc1,-4.2%,19.3,16.8,0.8%,6.57µM*,-9.3%
CS(=O)(=O)c1ccc(C(=O)Nc2cccc(-c3nc4ccccc4[nH]3)c2)cc1,2.4%,11.9,-3.8,?,?,1.8%
Cc1cc(NC(=O)c2ccccc2F)ncc1NC(=O)c1cccs1,-10.4%,54.2,21.2*,34.2%,0.9%,-6.4%
CCOC(=O)N1CCN(CCC(=O)Nc2cc([N+](=O)[O-])ccc2OC)CC1,6.1%,-6.6,-2.9,-9.4%,?,-12.3%
COc1nc(Nc2ccc([N+](=O)[O-])cc2)nc(NC2CCCCC2)n1,-12.7%,77.9*,42.9*,-19.0%,1.2%,·
O=C(Nc1ccc(-c2nc3c(ccc4ccccc43)o2)cc1)c1ccco1,3.6%,29.3,26.1*,·,1.85µM*,-9.6%
CCCCOc1ccc(OCCNS(=O)(=O)N(C)C)cc1,5.3%,44.5,20.5*,10.6%,-14.9%,-15.5%
CC(C)(C)NCC(O)COc1c(F)cc(Br)cc1F (stereo not given),-7.4%,-10.9,-0.8,11.7µM*,·,1.0%
CCc1ccc(NC(=O)c2ccc(-n3cncn3)c([N+](=O)[O-])c2)cc1,·,·,·,11.7µM*,?,·
O=C1Nc2cc(C(=O)NCCCN3CCCC3)ccc2S/C1=C\c1ccccc1,-13.2%,-4.5,3.1,9.28µM*,-0.7%,11.4%
CCCCn1c(N)c(N(CC)C(=O)c2cccc(OC)c2)c(=O)[nH]c1=O,-4.2%,-6.7,-4.5,10.5%,-11.8%,6.3%
C[n+]1cn(CC(O)COCc2ccccc2)c2ccccc21 (stereo not given),1.9%,-11.3,-1.3,?,4.65µM*,7.4%
CCCc1cc(=O)n2nc(N3CCC(C(=O)N4CCN(c5cccc(OC)c5)CC4)CC3)sc2n1,·,-3.2,1.0,?,-6.2%,10.2%
CCn1c(CNC(=O)c2cccs2)nnc1SCC(=O)Nc1cc(Cl)ccc1C,14.2%,3.9,2.0,?,?,3.0%
COc1ccc(S(=O)(=O)NNC(=O)Nc2ccc(F)cc2F)c(OC)c1,-3.6%,-5.5,-3.0,1.7%,-17.1%,-0.3%
COC(=O)c1ccc(NC(=O)CSCc2ccccc2)cc1,-4.0%,49.1,14.3,·,26.8%,-20.4%
Cc1ccccc1NC(=O)CSc1nnc(C)c2ccccc12,-8.3%,41.5,2.2,9.7%,-3.5%,-4.4%

# Screening data deposited in PubChem BioAssay by National Center for Advancing Translational Sciences (NCATS).
